BAZ2B block: blocks human BAZ2B. Q9UIF8. AlphaScreen BAZ2B-H3K14Ac peptide displacement. Potency, µM (top dose mostly 114 µM), most hits filed as inhibitors. 4.4% of 360,000 active; further: nearly all actives have a fitted effect of over 60% in size
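Multi-concentration screen (max 110 uM) measuring displacement of acetylated histone H3 peptide from BAZ2B by AlphaScreen, using 50 nM protein, 50 nM peptide and 10 ug/mL streptavidin donor plus Ni-chelate acceptor beads.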
GLS inh: blocks human kidney-isoform glutaminase activity. O94925. GLS enzymatic activity, qHTS titration. Potency, µM (series often up to 45.5 µM), most hits filed as inhibitors. 0.21% of 410,000 active
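hKGA in 45 mM KH2PO4 (pH 8.2), 0.02% Tween-20 with compound, then 1mM L-Glutamine (stock as added) plus glutamate oxidase/HRP/Amplex red coupling mix. Fluorescence read initially and after 30 min at RT; signal change reflects glutamate formation.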
G9a block: blocks human histone lysine methyltransferase G9a; Q96KQ7; Potency, µM (series often up to 102 µM), hits mostly inhibitors; G9a H3K9 monomethylation, AlphaScreen, 2 h; AID 504332; 8.8% of 350,000 active; further: nearly all actives have a fitted effect of over 75% in size
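Step 1: enzyme (final 20 nM) with compound, 15 min RT. Step 2: substrate peptide 500 nM and SAM 20 uM, 2 h RT. Step 3: anti-H3K9me1 antibody and AlphaScreen beads, 10 min, then plate read.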
JMJD2A Tudor: blocks the human JMJD2A Tudor domain. O75164. AlphaScreen JMJD2A-Tudor / H3K4me3 peptide binding. Potency, µM (titrated, usually from 114 µM), usual class: inhibitors. 4.4% of 390,000 active. AID 504339; further: nearly all actives have a fitted effect of over 50% in size
HP1b chromo inh: blocks HP1-beta chromodomain binding to methylated histone tails; AID 540317; AlphaScreen HP1-beta / biotin-H3K9me3 peptide binding; 0.56% of 390,000 active; Potency, µM (top dose mostly 114 µM), actives largely listed as inhibitors; P83916; further: nearly all actives have a fitted effect of over 70% in size
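HP1-beta protein (50 nM final) preincubated 30 min at room temperature with biotinylated H3(1-18)K9me3 peptide (50 nM) in PBS pH 7.4, 0.01% Tween-20, then compound added for 30 min. AlphaScreen streptavidin donor/nickel chelate acceptor beads (10 ug/mL final), 30 min dark, luminescence read.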
Each line names hits and unclear results; the compound was inactive in the other large screens. Compounds with a hit are over-represented: about 10% of the library has one in this group of screens. The call rests on the fitted dose curve; in most records, active means well fitted curve in the direction sought with a large enough effect; inconclusive means small, poorly fitted or top-dose-only effect, or another doubt; inactive means no such curve, though single readings can be large; an effect the other way counts as inactive or inconclusive.

Cc1ccc(C(=O)N/N=C\c2ccccc2[N+](=O)[O-])cn1	none
COc1cc(S(=O)(=O)N2CC(=O)Nc3ccccc32)ccc1NC(C)=O	G9a block 40µM
O=C(O)CC(C(=O)O)N1C(=O)/C(=C/C=C/c2ccco2)SC1=S (centres undefined)	BAZ2B block 5.01µM, GLS inh 2.82µM, JMJD2A Tudor 3.55µM, HP1b chromo inh 3.55µM
CCOC(=O)Cc1csc(NC(=O)CSc2cc(Cl)ccc2Cl)n1	BAZ2B block inconclusive, G9a block 22µM
O=C(O)c1cc(-c2ccco2)nn1-c1cccc(Cl)c1	BAZ2B block 50µM, G9a block 18µM, JMJD2A Tudor 56µM
CCC(C(=O)O)N1C(=O)/C(=C/c2cccn2C)SC1=S (centres undefined)	BAZ2B block inconclusive, G9a block inconclusive
COc1cc(NC(=O)Nc2ccccc2)c(OC)cc1NC(=O)CN1CCCCC1	BAZ2B block 50µM, JMJD2A Tudor 40µM, HP1b chromo inh inconclusive
Cc1ccccc1-c1nc(CS(=O)CC(=O)NC2CCCC2)c(C)o1 (centres undefined)	G9a block 79µM
O=C(N/N=C/c1ccccn1)c1ccc([N+](=O)[O-])cc1	none
Cc1ccc(Nc2c(-c3c[nH]c4ccccc34)nc3ccccn23)cc1	BAZ2B block 17.8µM, G9a block 28.2µM, JMJD2A Tudor 22.4µM, HP1b chromo inh inconclusive
O=C1CC(c2ccccc2)Cc2[nH]c(=O)c(C(=O)Nc3cccc(F)c3)cc21 (centres undefined)	none
O=C(CCN1CCCCCC1)Nc1ccccc1F	none (no result: BAZ2B block, G9a block)
CC(=O)c1sc(Nc2cccc3ccccc23)nc1C	none (no result: BAZ2B block, G9a block)
Cc1c(C)c2c(c(C)c1OC(=O)c1cccnc1)CC[C@@](C)(CCC[C@H](C)CCC[C@H](C)CCCC(C)C)O2	none (no result: BAZ2B block, JMJD2A Tudor, HP1b chromo inh)
CC12CCC(=O)N1C(C(=O)Nc1nc3c(F)cc(F)cc3s1)CS2 (centres undefined)	G9a block 45µM
COC(=O)c1ccc(COc2ccccc2/C=C(\C#N)C(=O)NC(C)C)cc1	none
O=C(NC1CCCC1)C(c1ccc(F)cc1)N(Cc1ccc(F)cc1)C(=O)CCl (centres undefined)	G9a block 45µM
Cc1c(F)c(N2CCNC(C)C2)cc2c1c(=O)c(C(=O)O)cn2C1CC1 (centres undefined)	none (no result: BAZ2B block, JMJD2A Tudor, HP1b chromo inh)
COCC(C)OC(=O)C(C#N)c1nc2ccccc2nc1N1CCN(Cc2ccccc2)CC1 (centres undefined)	BAZ2B block inconclusive, G9a block 45µM
COc1ccc(N2CCN(c3nccs3)CC2)cc1	G9a block 50.1µM, JMJD2A Tudor inconclusive
Cc1ccc(-n2cnc3c(sc4nc(N5CCOCC5)c5c(c43)CCCC5)c2=O)cc1	G9a block 50µM
CS(=O)(=O)n1nc(OC(=O)c2cc(Br)ccc2Cl)cc1N	G9a block 32µM
CC(C)c1cccc(C(C)C)c1NC(=O)c1ccc(-c2cc(Cl)ccc2Cl)o1	none (no result: BAZ2B block, G9a block, JMJD2A Tudor, HP1b chromo inh)
Cn1c(=O)c2sccc2n2c(CCC(=O)Nc3ccc(F)cc3)nnc12	none
Cc1cs/c(=N\N=C\c2cccc([N+](=O)[O-])c2)n1Cc1ccco1	none
CN(C)c1ccc(C(=O)OCC(=O)Nc2ccc(S(N)(=O)=O)cc2)cc1	G9a block inconclusive, JMJD2A Tudor 56.2µM, HP1b chromo inh inconclusive (no result: BAZ2B block)
CCC(C)[C@H](NC(=O)NCc1ccco1)C(=O)O (some centres undefined)	none
COc1ccc(C(=O)Cc2ccc(F)cc2)c(OC)c1	none
Cc1ccc2oc3c(c(=O)c2c1)C(c1ccc(F)cc1)N(Cc1ccc2c(c1)OCO2)C3=O (centres undefined)	none
Clc1ccc2c(c1)-c1nnc(Br)n1-c1ccccc1S2	G9a block 10µM
CCCN1CNc2c(c(=O)[nH]c(=S)n2CCc2cc(OC)cc(OC)c2)C1	none (no result: BAZ2B block, GLS inh, G9a block)
COc1ccc(N=N/C(=C\O)C(=O)c2cccs2)cc1	BAZ2B block 11.2µM, G9a block 20µM, JMJD2A Tudor 15.8µM, HP1b chromo inh inconclusive
COc1ccc(CCNC(=O)/C=C/c2ccco2)cc1	BAZ2B block inconclusive, JMJD2A Tudor 32µM, HP1b chromo inh inconclusive (no result: G9a block)
O=C(CNCc1ccc(Cl)cc1)Nc1cc(S(=O)(=O)N2CCCC2)ccc1Cl	JMJD2A Tudor 3.5µM, HP1b chromo inh inconclusive (no result: BAZ2B block, G9a block)
Cc1ccc(-c2nc(N3CCN(S(=O)(=O)c4ccc(F)cc4)CC3)c3ccc(Cl)cc3n2)cc1	none (no result: BAZ2B block, GLS inh, G9a block)
O=C1CCCc2oc3c(c21)CCCC3	G9a block 50µM
O=C(CCCCCn1c(=O)c2sccc2n(CC(=O)Nc2cccc(Cl)c2)c1=O)NCc1ccc2c(c1)OCO2	BAZ2B block inconclusive
